Test results published in PubChem BioAssay (NCI).
About 83,000 compounds went through this panel and 20% of them were active in at least one assay; those are over-represented in the sample as a whole.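 Plates (96-well) were seeded with cells, treated with compound at one concentration, and incubated for 48 hours before percent growth was determined.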 Values without a mark were called inactive. Activity calls are given as the source filed them. How the source made its calls: active means growth percent below 10; inactive means the rest.

Tests used:
Assay in all cases: NCI-60 one-dose screen, 48 h (100 = growth as untreated, 0 = no growth, -100 = all killed)
Conditions in all cases: 10 µM
NCI-H23 lung = test system: NCI-H23 lung
NCI-H226 lung = test system: NCI-H226 lung
NCI-H322M lung = test system: NCI-H322M lung
HOP-62 NSCLC = test system: HOP-62 NSCLC
NCI-H460 lung = test system: NCI-H460 lung
HOP-92 NSCLC = test system: HOP-92 NSCLC
NCI-H522 lung = test system: NCI-H522 lung
A549/ATCC NSCLC = test system: A549/ATCC NSCLC
786-0 renal = test system: 786-0 renal
COLO 205 colon = test system: COLO 205 colon

| Compound | growth (NCI-H23 lung) | growth (NCI-H226 lung) | growth (NCI-H322M lung) | growth (HOP-62 NSCLC) | growth (NCI-H460 lung) | growth (HOP-92 NSCLC) | growth (NCI-H522 lung) | growth (A549/ATCC NSCLC) | growth (786-0 renal) | growth (COLO 205 colon) |
| --- | --- | --- | --- | --- | --- | --- | --- | --- | --- | --- |
| COc1ccc2nc(-c3ccccc3)cc(C(C)=O)c2c1 | 89.8% | 87.6% | 84.7% | 78.3% | 99.1% | 71.5% | 80.9% | 100% | 95.8% | 110% |
| Cc1ccccc1[P+](Cc1ccccc1)(c1ccccc1)c1ccccc1 | 9.83% (active) | 39.5% | 42.3% | 32.3% | 17.5% | -21.8% (active) | -15.8% (active) | 19.7% | 43.7% | -56% (active) |
| COc1cc(-c2cc(/C=C/C(C)=O)[nH]n2)cc(OC)c1OC | 87.7% | 81.7% | 79.4% | 84.2% | 95.2% | 74.9% | -66% (active) | 86.2% | 84.5% | 93.4% |
| COC1OC2COC(c3ccccc3)OC2C(=O)C1NC(=O)c1ccccc1 (stereo not given) | 100% | 106% | 106% | 86.9% | 97.2% | 79.3% | 95.2% | 105% | 109% | 97.2% |
| Cc1ccc2nc3[nH]c(=O)[nH]c(=O)c3c(N)c2c1 | 91.9% | 100% | 73.3% | 84.3% | 81.2% | 76% | 83.9% | 89% | 78.7% | 91.2% |
| C(=C\c1nc2ccccc2s1)/c1ccc(N2CCOCC2)s1 | 78% | 89.4% | 79.7% | 118% | 80.7% | 93% | 64.2% | 83.3% | 82.5% | 94.8% |
| CCN(CC)CCOC(=O)c1ccc(NC(=O)Nc2cccc(Cl)c2)cc1 | 95.8% | 99.6% | 103% | 93.4% | 108% | 85.1% | 86.7% | 91.4% | 95.5% | 105% |
| CCc1nn2c(-c3ccccc3)c(-c3cc(OC)c(OC)c(OC)c3)nc2s1 | 98.3% | 84.6% | 82.4% | 98.7% | 88.3% | 49.8% | 70.9% | 92.1% | 76.5% | 84.9% |
| COc1cc([C@@H]2c3cc4c(cc3[C@H](SC(=N)N)[C@H]3COC(=O)[C@H]23)OCO4)cc(OC)c1OC | 13.7% | 0.754% (active) | 13% | 51.4% | 5.84% (active) | 68.5% | -7.12% (active) | 18.3% | 10.3% | -67.2% (active) |
| Cc1ccc2c(c1)-c1cc(C)nn1-c1ccc(C#N)cc1O2 | 78.2% | 75.4% | 81.5% | 51.6% | 60.5% | 69.1% | 15.2% | 51.6% | 86.4% | 66.3% |
| CN1CCN(c2nc(-c3cccnc3)nc3sc4c(c23)CCCCCC4)CC1 | 93.7% | 93.1% | 99.3% | 85.5% | 98% | -2.98% (active) | 103% | 91.2% | 92.8% | 102% |
| FC(F)(F)c1ccc(-c2cnc(Cl)nc2NC2CCCCCC2)cc1 | 25.8% | 42.1% | 71.1% | 33.4% | 25.8% | -28.4% (active) | -6.08% (active) | 17.4% | 40.1% | 22% |
| COc1cc2nc(Sc3sc(N)nc3C)n(-c3ccc(Oc4ccccc4)cc3)c(=O)c2cc1OC | 90.6% | 89.7% | 123% | 110% | 99.5% | 79.5% | 83.7% | 83.3% | 80% | 76% |
| Cn1c([N+](=O)[O-])cnc1/C=C1\Oc2ccc(Br)cc2C1=O | -9.69% (active) | -38.1% (active) | -10.5% (active) | -23.7% (active) | -35% (active) | -32% (active) | -49.4% (active) | -24.8% (active) | -52.9% (active) | -42.1% (active) |
| O=[N+]([O-])c1ccc(Br)o1 | 94.4% | 93.1% | 103% | 100% | 113% | 102% | 84.4% | 104% | 99.2% | 105% |
| Cc1cc(C)c2nc(C)c(C)[n+]([O-])c2c1 | 97.1% | 103% | 94.7% | 73.4% | 115% | 93.4% | 85.2% | 68.6% | 103% | 111% |
| NC(=O)C1CCCN(Cc2c[nH]c3ccccc23)C1 (stereo not given) | 95.8% | 84.5% | 98.5% | 91.1% | 106% | 96.2% | 84.6% | 96.4% | 105% | 104% |
| O=C(C=P(c1ccccc1)(c1ccccc1)c1ccccc1)c1ccc(Br)cc1 | 85.8% | 96.5% | 78.6% | 125% | 93% | 67.1% | 59.5% | 72.4% | 97.9% | 96% |
| COc1ccc2c(=O)cc(C(Cl)(Cl)Cl)oc2c1 | -18.4% (active) | -29.2% (active) | -17.6% (active) | -14.8% (active) | -7.69% (active) | -26.1% (active) | -51.7% (active) | -0.889% (active) | 8.97% (active) | -88.4% (active) |
| CCCc1ccnc(NS(=O)(=O)c2ccc(N)cc2)n1 | 62.8% | 79.2% | 103% | 105% | 95.4% | 93.1% | 56.6% | 79.3% | 90.3% | 37.8% |
| Cc1cc(O)c(C2=NN(c3ccc(S(N)(=O)=O)cc3)C(c3ccc(N(C)C)cc3)C2)c(C)c1Cl (stereo not given) | 79.3% | 88.8% | 97.6% | 107% | 47.1% | 45.5% | 39.7% | 40.8% | 95.6% | 76.2% |
| O/N=C1\CCC2CCCCC2C1 (stereo not given) | 103% | 103% | 106% | 108% | 103% | 82.9% | 93.4% | 96.6% | 105% | 114% |
| CC(=O)Oc1ccc(C2=Cc3ccc(OC(C)=O)cc3OC2C)cc1 (stereo not given) | 49.3% | 82.9% | 98.2% | 81.8% | 33.7% | 69.4% | 17.2% | 61.5% | 47.5% | 102% |
| O=c1oc2c3ccc4cnccc4c3[nH]c2c2ccccc12 | 65% | 77.1% | 78.6% | 70.8% | 5.33% (active) | 49.2% | -11.5% (active) | 0.199% (active) | 12.2% | -57.2% (active) |
| Clc1ccc(-c2nc(-c3cccs3)cn3ccnc23)cc1 | 71.1% | 72% | 97.4% | 57.7% | 81.3% | 81.5% | 28% | 57.4% | 99.8% | 71.1% |
| O=c1[nH]c(=O)n(C2C[C@@H](O)[C@@H](CO)O2)cc1F (stereo not given in full) | 15.9% | 50.4% | 57.6% | 27.7% | 6.58% (active) | 38.9% | 20.1% | 22.2% | 8.75% (active) | 36.7% |
| COc1cccc(-c2nnc(COc3ccc(-c4nc5ccccc5[nH]4)cc3OC)o2)c1 | 92.7% | 105% | 97.6% | 108% | 96.5% | 93.8% | 96.7% | 97.1% | 96.2% | 85.4% |
